The structures appear in SMILES notation. The whole screen tested about 220,000 compounds, of which about 5,700 (2.6%) were called active. About 18% were inconclusive and are not listed. Only a selection was taken, and actives are over-represented in it overall. Unmarked numbers belong to inactive results. The call rests on the fitted dose curve; in most records, active means well fitted inhibition curve with a large enough effect; inconclusive means small, poorly fitted or top-dose-only effect; inactive means no such curve, though single readings can be large or run the other way.
Potency means the concentration at half of the fitted maximal effect.

Sequence of Lysine-specific demethylase 5B (Homo sapiens) (Q9UGL1 whole entry, looked up): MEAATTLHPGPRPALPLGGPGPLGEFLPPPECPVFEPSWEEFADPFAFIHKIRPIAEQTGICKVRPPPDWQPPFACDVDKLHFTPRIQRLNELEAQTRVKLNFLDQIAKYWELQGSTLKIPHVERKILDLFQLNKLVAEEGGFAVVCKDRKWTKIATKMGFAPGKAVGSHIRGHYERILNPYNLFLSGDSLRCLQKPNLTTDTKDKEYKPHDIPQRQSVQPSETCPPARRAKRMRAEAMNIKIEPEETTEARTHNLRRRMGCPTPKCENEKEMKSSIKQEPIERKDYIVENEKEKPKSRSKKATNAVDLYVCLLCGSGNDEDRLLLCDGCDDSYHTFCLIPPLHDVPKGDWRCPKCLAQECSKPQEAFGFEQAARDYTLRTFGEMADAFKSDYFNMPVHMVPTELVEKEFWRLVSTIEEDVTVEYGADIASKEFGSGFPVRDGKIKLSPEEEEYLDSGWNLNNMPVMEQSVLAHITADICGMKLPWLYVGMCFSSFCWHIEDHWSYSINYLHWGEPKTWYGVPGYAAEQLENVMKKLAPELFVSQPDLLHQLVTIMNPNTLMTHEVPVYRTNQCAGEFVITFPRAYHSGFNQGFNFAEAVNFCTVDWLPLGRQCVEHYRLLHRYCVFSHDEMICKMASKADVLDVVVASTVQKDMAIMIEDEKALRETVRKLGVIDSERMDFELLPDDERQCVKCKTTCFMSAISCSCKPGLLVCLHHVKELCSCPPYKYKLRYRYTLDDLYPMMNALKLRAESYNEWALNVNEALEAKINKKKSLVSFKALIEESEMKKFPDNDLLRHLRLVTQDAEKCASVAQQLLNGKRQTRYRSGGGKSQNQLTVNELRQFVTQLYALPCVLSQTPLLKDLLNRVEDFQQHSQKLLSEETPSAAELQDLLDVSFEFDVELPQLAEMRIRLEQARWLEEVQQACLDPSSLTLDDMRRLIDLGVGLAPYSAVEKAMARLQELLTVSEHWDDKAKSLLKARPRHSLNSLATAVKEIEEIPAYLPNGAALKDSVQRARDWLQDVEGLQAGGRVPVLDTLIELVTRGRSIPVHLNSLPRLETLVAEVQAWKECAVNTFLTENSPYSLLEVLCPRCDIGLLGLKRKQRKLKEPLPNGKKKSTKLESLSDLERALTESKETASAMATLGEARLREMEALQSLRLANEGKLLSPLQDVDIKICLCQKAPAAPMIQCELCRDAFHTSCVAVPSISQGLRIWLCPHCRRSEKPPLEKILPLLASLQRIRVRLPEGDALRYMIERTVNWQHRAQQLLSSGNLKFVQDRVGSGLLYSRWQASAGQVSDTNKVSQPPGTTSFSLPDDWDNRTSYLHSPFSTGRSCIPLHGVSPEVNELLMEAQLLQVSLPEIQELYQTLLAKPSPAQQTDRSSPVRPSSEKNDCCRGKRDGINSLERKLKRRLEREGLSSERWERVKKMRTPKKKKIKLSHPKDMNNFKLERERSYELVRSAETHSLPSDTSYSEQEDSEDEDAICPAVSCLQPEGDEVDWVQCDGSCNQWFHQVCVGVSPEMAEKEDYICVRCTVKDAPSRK

This experiment addresses Lysine-specific demethylase 5B (Homo sapiens) (UniProt Q9UGL1). Put plainly: Primary screen for KDM5B Histone Demethylases FDH-coupled qHTS. Further: nearly all actives have a fitted effect of over 70% in size. On activity change, negative = inhibition: 0% is about no effect. As to conditions: FDH-coupled NADH fluorescence (FDH is formaldehyde dehydrogenase); series mostly up to 57.7 µM; activity change, negative = inhibition: at the top concentration. An excerpt: Assay Submitter (PI): Qin Yan, Ph.D. (Yale University) and Xiaodong Cheng, Ph.D. (MD Anderson) This project was funded as part of the NCI NEXT Program and Chemical Biology Consortium (CBC) The histone demethylases, KDM5A and KDM5B catalyze the demethylation of lysine 4 on histone H3 (H3K4me3/2). They are overexpressed in a variety of cancers and have been implicated in cancer cell growth, metastasis, drug resistance, and tumor growth. KDM5A is amplified and overexpressed in breast and gastric cancer; and is translocated in leukemia. While KDM5B is highly expressed in human mammary tumors and breast cancer cell lines, but not in normal adult breast tissue. Moreover, knockdown of KDM5B leads to upregulation of tumor suppressor genes, including BRCA1. The goal of this project is to employ qHTS to identify selective small molecule inhibitors of KDM5A/B demethylase activity to better understand the role of KDM5 in cancer and to develop novel therapies. We employed an FDH-coupled assay previously reported by Sakurai et al. to monitor in vitro KDM5 demethylase activity. Compounds showing dose response inhibition are re-acquired, validated, and tested for non-specific interference with the formaldehyde dehydrogenase (FDH) counterscreen. True inhibitors are validated using an AlphaLisa secondary screen, which employs an H3K4(me2-1)-specific antibody to monitor demethylation of a biotin-tagged H3K4(me3) peptide substrate. Inhibitors are profiled against KDM4A and KDM6A AlphaLisa counterscreens to determine level of demethylase specificity; and against the TruHits counterscreen to eliminate non-specific inhibitory activity on the AlphaLISA detection method. Selective inhibitors identified from the primary and secondary screening are tested in cells using immunofluorescence to monitor global H3K4 tri-methylation as a measure of KDM5A/B inhibition. Early Translation Branch (ETB) National Center for Advancing Translational Sciences (NCATS), Rockville, MD National Institute of Health (NIH), Bethesda, Maryland [1] Sakurai, M et al. A miniaturized screen for inhibitors of Jumonji histone demethylases. Mol Biosyst. 2010 Feb;6(2):357-64. doi: 10.1039/b912993f. Epub 2009 Oct 8.
Materials: 1536-well Black, solid bottom, medium binding assay plate is purchased from Greiner Bio-one. The enzymes (KDM5B) and substrate (H3K4me3/2) are provided by the principal investigators. The buffer for this assay is composed of 50mM HEPES at pH 7.5 with 0.01% Tween-20. FDH coupled Demethylase qHTS protocol: Three microliter enzyme mix (buffer + 200nM KDM5BDeltaAP final concentration) is dispensed into the assay plate using the BioRAPTR Flying Reagent Dispenser (FRD; […]). Compound (at various final concentration) and control solution is pin transferred to the assay plate using the Kalypsys 1536-pin tool apparatus. The assay plate is incubated for 10 min at room temperature followed by addition of 1uL substrate mix (buffer + 100uM ascorbic acid, 50uM ferrous ammonium sulfate, 12.5uM H3K4Me3, 25uM a-ketoglutarate, 0.25 mM NAD+, 0.25 U/mL formaldehyde dehydrogenase using the FRD yielding a total reaction volume of 4 uL. Initial fluorescence (Read1) is detected using the PerkinElmer ViewLux plate reader equipped with 340 nm excitation and 450 nm emission filters. The final fluorescence (Read2) signal is obtained after 30 min of room temperature incubation. Delta RFU is calculated (Read2 - Read1) and is used to generated dose response curves.
A general note: In qHTS, concentration-response curves come from the screen itself.
Consider `CCc1cc(=O)oc2c(C)c(OCC(=O)NCCN3CCOCC3)ccc12`, for which the “activity change, negative = inhibition” value is 101%.

In the case of `Cc1occc1C(=O)NC1CCCN(Cc2ccc(CC(C)C)cc2)C1` (configuration not stated), the “activity change, negative = inhibition” value was 21.5%. For the molecule `COc1ccc(C(C)=O)cc1CSCc1coc(-c2ccc(C)cc2)n1`, the “activity change, negative = inhibition” value was -2.24%. Turning to `COc1ccc(-c2ccc3nnc(CNC(=O)C(C)Oc4ccc(Cl)cc4)n3n2)cc1` (configuration not stated), the Potency is 28.2 µM (active). As to `COC(=O)c1ccc(OCc2cccc(C#N)c2)c(OC)c1`, the “activity change, negative = inhibition” value was 15.1%. As to `COc1ccc2cc(-c3[nH]ncc3CN3CCN(c4cccc(C)n4)CC3)ccc2c1`, the Potency is 28.2 µM (active).

Take `COc1ccccc1C(=O)N1CCC2(C1)C(=NC1CCCC1)NC(=O)N2c1cccnc1` (configuration not stated): the “activity change, negative = inhibition” value was 9.75% [at 115 µM]. Turning to `Cc1nc(-c2cn(C3CCCN(C(=O)c4cc(F)ccc4F)C3)nn2)no1` (configuration not stated), the “activity change, negative = inhibition” value was 18.6%. For `O=C(O)c1cc(Br)c(Cl)[nH]1`, the “activity change, negative = inhibition” value is -0.612%. Regarding `Cc1cccc(-c2nc3cnccn3c2NCCC(=O)N2CCCCCC2)c1`, the Potency is 28.2 µM (active).

On to `COc1ccc(C(=O)N[C@H]2C[C@@H](c3nc(-c4ccc(OC)cc4)no3)N(C)C2)cc1`, for which the “activity change, negative = inhibition” value is -9.77% [at 86.2 µM].

With `COc1ccc(C23NCCN2C(=O)c2ccccc23)cc1` (configuration not stated), the “activity change, negative = inhibition” value is 34.4%. With `NC(=O)Cn1ccc2cc(OCC3CCN(C(=O)C4CCCC4)CC3)cnc21`, the Potency was 35.5 µM (active).

As for `COCC(=O)N(C1CCOCC1)C1CCN(C(=O)c2cccc(OC)c2)CC1`, the “activity change, negative = inhibition” value is 20%. With `CSc1ccc(CNC(=O)c2cc3c(N4CCCC4)nc(C)cn3n2)cc1`, the Potency was 28.2 µM (active). In the case of `CC(=O)N1CCN(C(=O)CCC(=O)N2CCC(c3noc4cc(F)ccc34)CC2)CC1`, the “activity change, negative = inhibition” value was 12.5%. `O=c1ncn(Cc2ccccc2)c2ccc(-c3ccoc3)nc12`: the Potency is 39.8 µM (active).

For `COC(=O)c1cccc(NC(=O)N2CCc3c(nc4cc(-c5ccccc5)[nH]n4c3=O)C2)c1`, the Potency is 11.2 µM (active). With `O=c1cc(-c2cccnc2)oc2c(-c3cccc(CO)c3)nccc12`, the Potency was 35.5 µM (active). `Cc1cn2nc(C(=O)NCc3cccs3)cc2c(N2CCCC2)n1`: the “activity change, negative = inhibition” value was -2110%. Regarding `N#CCCN1CCN(C(=O)c2cn3ccnc(-c4ccc(F)cc4)c3n2)CC1`, the “activity change, negative = inhibition” value was -25.6%. For `COc1cccc(-c2nc(COc3ccccc3C#N)cs2)c1`, the “activity change, negative = inhibition” value is -29%.

Turning to `COc1ccc(-c2ocnc2C(=O)Nc2cccc(Cl)c2)cc1`, the “activity change, negative = inhibition” value is 10.2%. As for `COC1CN(c2cccc(F)c2)C12CCN(C1CCOCC1)CC2` (configuration not stated), the “activity change, negative = inhibition” value is -39.5%. Take `COc1cccc(N2C(=O)NC(=NC3CCCC3)C23CCN(C(=O)c2ccc(C)cc2)C3)c1` (configuration not stated): the “activity change, negative = inhibition” value is 6.94% [at 115 µM]. On to `Cc1nc(-c2ccccc2)n(CC(=O)NCc2ccc(F)cc2)c(=O)c1CCO`, for which the “activity change, negative = inhibition” value is -0.625%. Take `CN1C[C@@H](NC(=O)c2ccccc2)C[C@H]1c1nc(-c2ccccc2)no1`: the “activity change, negative = inhibition” value was -15.2% [at 86.2 µM]. Regarding `CC(C)N(C(=O)c1ccc(-c2ccccc2F)cc1)C(C)C`, the “activity change, negative = inhibition” value was 3.46%. `COc1ccc(OCC2(C)COc3ccc(C(=O)NC4CCOCC4)cc3N2)cc1` (configuration not stated): the Potency was 25.1 µM (active). Consider `O=c1cc(N2CCOCC2)oc2c(Nc3cccc(Cl)c3)nccc12`, for which the “activity change, negative = inhibition” value is -13.9% [at 86.2 µM]. Still for that read-out and setting: then `Cc1nn(C)c2nc(OC(C)C(=O)Nc3ccccc3F)cc(-c3ccccc3)c12` (configuration not stated), with -20.6%.

Regarding `CCC(CC)NC(=O)c1ccc(-c2nnc3ccc(NC(=O)C4CCC4)cn23)cc1`, the Potency is 10 µM (active). `Cc1cc(Cl)cc(SCC(=O)O)c1Cl`: the “activity change, negative = inhibition” value was 12%.

In the case of `CC(C)=CC(=O)N1C[C@@H](NC(=O)Nc2ccc(F)cc2F)C[C@H]1C(=O)N[C@H](Cc1ccccc1)C(N)=O`, the “activity change, negative = inhibition” value was -12.3%. In the case of `CCCc1nc(SCC(=O)N2CCCC2)c2c(=O)n(C)c(=O)n(C)c2n1`, the “activity change, negative = inhibition” value is 37.7%.

With `COc1ccc(C(=O)N2CCCC3(C2)C(=NC2CCCC2)NC(=O)N3c2cc(F)cc(F)c2)cc1` (configuration not stated), the “activity change, negative = inhibition” value is 4.12% [at 115 µM]. For `CCNC(=O)NC(=O)CSc1nc(-c2ccco2)nc2ccccc12`, the “activity change, negative = inhibition” value was -20.4%. On to `N#Cc1cc2c(nc1N1CCN(C3CCCC3)C(CCO)C1)CCCC2` (configuration not stated), for which the Potency is 28.2 µM (active). As to `O=S(=O)(c1cccs1)N1CCn2cccc2C1c1ccccc1F` (configuration not stated), the “activity change, negative = inhibition” value is -17.1%.

On to `COc1ccc(CNc2nc3c(c(=O)[nH]c(=O)n3C)n2Cc2ccccc2)cc1`, for which the “activity change, negative = inhibition” value is 13.7%. As to `C/C(=C\c1ccc([N+](=O)[O-])cc1)C(=O)c1ccccc1`, the “activity change, negative = inhibition” value is 21.4%.

Consider `CN(c1ccccc1)c1cc(=O)c2ccnc(NC3CCOCC3)c2o1`, for which the “activity change, negative = inhibition” value is -2.58% [at 86.2 µM]. `Cc1cc(N)n(CC(=O)N[C@@H]2COCC[C@@H]2OCc2c(C)noc2C)n1`: the “activity change, negative = inhibition” value was -15.9%.

Turning to `O=C(COc1ccccc1)Nc1ccc2c(=O)c3ccccc3oc2c1`, the “activity change, negative = inhibition” value is -14.5%. Still for that read-out and setting: to `Cc1ccc(-c2noc(Cn3cnc(C#N)n3)n2)cc1` belongs 7.52%; to `COc1ccc(OC2CCN(C(C)=O)CC2)c(C(=O)NCc2snnc2C)c1`, 5.6%; to `Cc1cc(C)c(NC(=O)CN(C)Cc2coc(-c3ccccc3)n2)c(C)c1`, 1.75%. On the same count and under the same terms, then `Cc1ccc2c(=O)cc(C(=O)N(Cc3ccc(Cl)cc3)C3CCS(=O)(=O)C3)oc2c1C` (configuration not stated), with -7.92%. For the molecule `O=C(NC1CCCCC1)c1cc(C2CC2)on1`, the “activity change, negative = inhibition” value is 20.7%. For `O=Cc1cccc(-c2cc(F)cc(F)c2)c1`, the activity change, negative = inhibition was 16.8% [at 230 µM]. As to `Cc1c(-c2ccccc2)oc2c(C(=O)N3CCN(C(=O)c4ccccc4)CC3)cccc2c1=O`, the “activity change, negative = inhibition” value is -12.4%. For `O=C(c1nc(-c2ccsc2)c2cnccn12)N1CCCC1`, the Potency was 35.5 µM (active).

For the origin of these results see PubChem BioAssay AID1347165 (National Center for Advancing Translational Sciences (NCATS), 2019).
